# Assay outcomes deposited in PubChem by National Center for Advancing Translational Sciences (NCATS).
# Rows were chosen to be rich in hits. Some 19% of all compounds tested hit in one or more screens of this group.
# TGFb inhibitor = inhibitors of TGF-b signaling; HepG2 CAGA-GFP TGF-b/SMAD3 reporter, GFP fluorescence, 18 h; TGF-beta stimulated, 500 pg/mL final; Potency, µM (top dose mostly 46.1 µM), inactives show top-dose activity, negative = inhibition, hits mostly inhibitors; 410,000 tested, 1.2% active; also: potency is read from the fitted curve at half-maximal effect; % is scaled to controls: 0 for no effect and ±100 for the full control effect; nearly all actives have a fitted effect of over 65% in size
#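 Inhibition of TGF-beta-driven CAGA-GFP reporter expression in HEPG2 cells is measured by cellular GFP fluorescence after 18 h stimulation with 500 pg/mL recombinant TGF-beta in 1% FBS medium at 37 degrees C.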
# S-ASM inh = blocks human secretory acid sphingomyelinase; 340,000 tested, 0.006% active; Potency, µM (series often up to 57.5 µM), inactives show at the highest dose activity change, negative = inhibition, hits mostly inhibitors; P17405; AID 504937; placental ASM, HMU-PC fluorogenic substrate, 60 min; also: potency is read from the fitted curve at half-maximal effect
# Target sequence (P17405 47-631 limits assumed): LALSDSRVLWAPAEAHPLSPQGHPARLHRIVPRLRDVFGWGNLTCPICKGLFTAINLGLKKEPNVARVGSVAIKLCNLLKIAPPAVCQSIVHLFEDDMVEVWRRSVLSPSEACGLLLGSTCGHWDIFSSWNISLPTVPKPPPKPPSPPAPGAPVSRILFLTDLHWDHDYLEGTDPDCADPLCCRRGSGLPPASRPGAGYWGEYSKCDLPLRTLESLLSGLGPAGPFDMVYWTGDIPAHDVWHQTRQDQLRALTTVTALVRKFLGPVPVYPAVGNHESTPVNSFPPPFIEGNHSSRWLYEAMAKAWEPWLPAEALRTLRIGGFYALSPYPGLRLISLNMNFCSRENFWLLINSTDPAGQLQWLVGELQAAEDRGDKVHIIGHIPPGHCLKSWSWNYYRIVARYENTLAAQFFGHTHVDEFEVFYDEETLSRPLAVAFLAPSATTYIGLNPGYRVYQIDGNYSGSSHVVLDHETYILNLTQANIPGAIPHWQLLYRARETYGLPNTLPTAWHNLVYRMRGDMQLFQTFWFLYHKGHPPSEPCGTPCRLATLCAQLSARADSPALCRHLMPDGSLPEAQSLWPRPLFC
#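 qHTS format. ASM enzyme prepared from human placenta hydrolyses the fluorogenic substrate HMU-PC0 (9 uM final) over 60 min at 37 °C after a 10 min compound preincubation.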
# DT40 TDP1 no CPT = qHTS for Inhibitors of human tyrosyl-DNA phosphodiesterase 1 (TDP1): qHTS in cells in absence of CPT. DT40 Tdp1-/- hTDP1 cells, no CPT, ATP luminescence, 48 h. Potency, µM (doses to about 46.2 µM), for inactives: at the top dose activity change, negative = growth inhibition, actives largely listed as inhibitors. 420,000 tested, 15% active; also: potency is read from the fitted curve at half-maximal effect; % is scaled to controls: 0 for no effect and ±100 for the full control effect; nearly all actives have a fitted effect of over 55% in size
#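 Growth of hTDP1-complemented DT40 Tdp1-knockout cells is measured by ATP luminescence after at least 48 hr compound exposure at 37 °C, with DMSO substituting for the 20 nM CPT used in the parallel screen.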
# TDP1 cell CPT = growth inhibition of DT40 Tdp1-/-;hTDP1 cells with camptothecin (screen for TDP1 inhibitors); chicken DT40 Tdp1-/-;hTDP1 cells + 20 nM CPT, ATP luminescence, 48 h; Potency, µM (highest dose often 46.2 µM), inactives show at the top dose activity change, negative = growth inhibition, most hits filed as inhibitors; 420,000 tested, 12% active; AID 686979; also: potency is read from the fitted curve at half-maximal effect; % is scaled to controls: 0 for no effect and ±100 for the full control effect; nearly all actives have a fitted effect of over 55% in size
#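 Chicken DT40 Tdp1-/- cells stably complemented with human TDP1 were seeded at 400 cells/well in medium containing 20 nM camptothecin, exposed to pin-transferred compounds, and grown at 37 °C for at least 48 hr. Viability was read as ATP luminescence.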
# HepG2 tox = HepG2 cytotoxicity, counter-screen for TGF-b inhibitors; HepG2 CAGA-GFP viability, ATP luminescence, 18 h; AID 588856; 410,000 tested, 0.76% active; Potency, µM (titrated, usually from 46.1 µM), without a hit: at the top dose activity change, negative = cytotoxicity, actives largely listed as cytotoxic; also: potency is read from the fitted curve at half-maximal effect
#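 CellTiter-Glo luminescence gave cytotoxicity after 18 hours at 37 degrees C. The cells were HepG2 CAGA-GFP in 1% FBS DMEM, stimulated with 500 pg/mL TGF-beta after compound addition. %Activity was normalised to no-cell wells (complete cell-killing) and DMSO (no toxicity), and curves were fitted and classified.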
# IL1B secr inh = blocks inflammasome-driven IL-1 beta release. THP-1 LPS/ATP IL-1B secretion, AlphaLISA, 16 h; hits give low values. activity change, % at 57.5 µM. 360,000 tested, 4.7% active; in the data active = activity change below about -50%; inconclusive = mostly about -30% to -49%; also: % is scaled to controls: 0 for no effect and ±100 for the full control effect
#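 THP-1 cells pretreated 1 hr with compounds (up to 57.5 uM final), then stimulated with LPS (250 ng/mL final) plus ATP (1.25 mM final); secreted IL-1B measured by AlphaLISA after 16 hr, decreased signal indicating inhibition.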
# Active calls of the source: *; ? = inconclusive; . = no result given; [ ] = dose if it differs, or a comment. Unless noted, calls follow the shape of the dose curve; as a rule, active = well fitted curve in the direction sought with a large enough effect; inconclusive = small, poorly fitted or top-dose-only effect, or another doubt; inactive = no such curve, though single readings can be large; an effect the other way counts as inactive or inconclusive.
SMILES,TGFb inhibitor,S-ASM inh,DT40 TDP1 no CPT,TDP1 cell CPT,HepG2 tox,IL1B secr inh
NC(=O)COc1ccc(/C=C2\C(=O)ON=C2c2ccccc2)cc1,?,1.4%,14.6µM*,16.4µM*,-30.9%,?
CC(C)(C)n1nnnc1C(c1cc2ccccc2o1)N1CCN(C(=O)OCc2ccccc2)CC1 (stereo not given),.,.,18.4µM*,?,.,-21.3
Cc1ccc(-c2ccc(S(=O)(=O)NCC3CCCO3)cc2)cc1 (stereo not given),-25.2%,9.5%,?,?,-29.7%,22.2
S=C(Nc1ccccc1Cl)N1CCCC(c2ccccc2)=N1,-14.3%,-3.0%,29.1µM*,?,-77.6%,.
COc1ccc(/C=C2/C(=O)ON=C2c2ccccc2)cc1OC,?,-1.2%,14.6µM*,?,-71.2%,-101.7*
Cc1ccc(CN2CCC(CNC(=O)Nc3ccccc3F)CC2)cc1,-5.5%,-0.4%,?,0.9%,-25.7%,-53.0*
Cc1cc(C)cc(NC(=O)c2ccc([N+](=O)[O-])o2)c1,11.2µM*,-0.2%,6.51µM*,7.31µM*,12.6µM*,-96.1*
COc1ccc(CN2CCN(C(=O)c3ccc(S(=O)(=O)NCc4ccco4)cc3)CC2)cc1,-0.8%,2.4%,18.4µM*,?,-39.2%,-1.0
O=C1c2ccccc2C(=O)c2c1ncn2-c1ccccc1,?,0.0%,5.17µM*,5.8µM*,-76.1%,42.7
CN1CCN(C(=O)/C=C/c2ccc(Cl)cc2)CC1,8.5%,-1.8%,7.1%,5.7%,3.4%,-23.9
O=C(NCC1CC1)c1cccc2c1C(=O)c1ccc(N3CCCC3)cc1S2(=O)=O,-14.4%,-3.5%,?,?,2.8%,-13.1
CC1CCN(c2ccc(-c3cccc(NC(=O)C(F)(F)F)c3)nn2)CC1,2.3%,3.1%,?,?,20µM*,?
COc1ccc(CCNC(=S)N2CCN(S(=O)(=O)c3ccc(C)cc3)CC2)cc1,-13.2%,4.7%,-9.9%,-0.2%,9.5%,0.7
CC1CCCC(C)N1C(=O)c1ccc(S(=O)(=O)NCc2ccco2)cc1 (stereo not given),?,2.8%,23.1µM*,?,-3.0%,30.9
COCCCN1C(=O)C(=O)/C(=C(/O)c2ccc(S(=O)(=O)N3CCCCC3)cc2)C1c1cccc(OC)c1 (stereo not given),5.1%,-1.4%,?,-5.4%,-3.4%,6.5
C#CCN(C[C@H]1[C@H](OC(=O)NCc2ccco2)[C@H](OC(=O)NCc2ccco2)C[C@@H](C(=O)OC)[C@H]1C(=O)OC)S(=O)(=O)c1ccc(C)cc1,-11.1%,.,?,20.6µM*,-1.3%,-72.1*
COc1ccccc1N1CCN(C(=O)c2ccc(-c3ccccc3)cc2)CC1,?,-8.6%,13µM*,?,-30.6%,-13.6
COc1cc(OC)cc(C(=O)N[C@H](C(=O)Nc2nnc(C3CC3)s2)C(C)C)c1,5.6%,1.1%,3.8%,-9.7%,-1.3%,-1.2
Cc1cc(SCc2ccc(Cl)cc2Cl)nc(=O)[nH]1,-0.5%,-24.2%,10.3µM*,?,-16.7%,12.7
Cc1ccc(Cl)cc1NC(=O)CN1C(=O)c2cccc3cccc1c23,0.0%,.,-9.0%,-0.9%,-10.2%,.
NC1=NC(c2cccc(Cl)c2)N(CCc2ccc(F)cc2)C(N)=N1 (stereo not given),0.0%,0.7%,23.1µM*,?,-18.7%,.
Cc1c(C(=O)NCCc2cccnc2)cnn1-c1ncc2c(n1)-c1ccccc1CC2,.,.,?,-10.5%[9.04 µM],.,.
COc1ccc(NS(=O)(=O)c2ccc(S(=O)(=O)N3CCCC3)cc2)cc1,-1.7%,1.8%,20.6µM*,?,-2.3%,4.6
COc1ccccc1CCn1cnc(C)c1CC(C)C,.,.,6.51µM*,11.6µM*,.,3.6
Cc1ccc(NC(=O)CCCn2c(=S)[nH]c3ccsc3c2=O)cc1C,9.6%,5.8%,20.1%,-8.8%,-17.2%,36.7
SMILES,TGFb inhibitor,S-ASM inh,DT40 TDP1 no CPT,TDP1 cell CPT,HepG2 tox,IL1B secr inh
Cc1ccc(S(=O)(=O)c2nc(-c3cccs3)oc2SCC(N)=O)cc1,7.1%,-2.1%,-12.5%,-2.1%,1.5%,6.8
Cc1ccc2c(=O)cc(C(=O)Nc3ccc(S(=O)(=O)N(C)Cc4ccccc4)cc3)oc2c1,1.4%,.,?,?,-2.1%,.
O=S(=O)(c1ccccc1)N1CCN=C1SCc1ccc(Cl)cc1,-2.7%,3.3%,18.4µM*,?,-19.7%,7.9
Cc1c2cnn(-c3ccccc3)c(=O)c2c(C)n1CCCC(=O)Nc1cc(F)ccc1F,?,.,?,-13.6%,-26.0%,.
COC(=O)[C@]12CCCCC=C1N(Cc1cccc3ccccc13)C(=O)[C@H](CC(=O)N1CCCC1)C2,.,.,20.6µM*,?,.,-18.7
Cc1nc(C)c(-c2ccc(SCC(=O)Nc3ccc(Br)cc3)nn2)s1,0.0%,.,?,20.6µM*,-28.1%,.
N#Cc1ccc(OS(=O)(=O)c2ccc(-c3ccon3)s2)cc1,2.9%,-1.0%,?,11.6µM*,-4.4%,?
CC(C)Oc1ccc(CNC(=O)C2CCN(C(=O)N3CC(C)Oc4ccccc43)CC2)cc1 (stereo not given),?,.,?,?,-23.2%,.
O=C(NCc1ccco1)c1cccc2c(-c3ccc(F)c(F)c3)coc12,25.9%,.,?,?,-14.3%,?
Cn1cc(C(=O)c2ccccc2C(=O)O)cc1C(=O)C(Cl)(Cl)Cl,18.8%,1.2%,-18.7%,22.3%,12.2%,10.2
CC(C)(C)[C@H]1CCC(=O)N(CCSc2ccc(Br)cc2)CC1,?,.,22.4µM*,?,-63.6%,.
CC(C)(C)C(=O)Nc1ccc2nc(SCC(=O)N3CCCC3)sc2c1,-16.9%,.,20.6µM*,-84.7%,3.9%,.
CN(C)C(=O)c1ccc(SC(=S)NCc2ccccc2)cc1,?,.,5.8µM*,5.8µM*,-39.1%,?
COc1cc(OC)c2c(-c3cccc(-c4ccc(OC(F)(F)F)cc4)c3)cc(=O)oc2c1,?,-22.4%,?,?,-56.5%,20.5
COc1ccccc1NC(=S)N1CCC(c2nc3cc(C)c(C)cc3[nH]2)CC1,-21.5%,0.2%,?,?,-23.0%,-0.6
